Assay results as given in PubChem BioAssay (NCATS).
Several values for one entry are separate records, joined by “and”; a condition that tells them apart may be missing. Equal entries are not always repeated. Inconclusive results are not listed. A call without a number means that no potency is given here. Activity calls are given as the source filed them. Unless noted, the call rests on the fitted dose curve; in most records, active means well fitted curve in the direction sought with a large enough effect; inconclusive means small, poorly fitted or top-dose-only effect, or another doubt; inactive means no such curve, though single readings can be large; an effect the other way counts as inactive or inconclusive.

Assays:
[1] = Cell Viability - NIH 3T3 (AID 541); settings: NIH 3T3 cell viability, qHTS; activity change, negative = cytotoxicity: at 92.2 µM (top of the series); further: nearly all actives have a fitted effect of over 25% in size
Summary of the method: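 Luminescent ATP signal (CellTiter-Glo) served as the viability read-out after NIH 3T3 cells were exposed to compounds over a concentration range for 40 hr at 37 °C. Hill-equation modelling of concentration-response data gave AC50.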

[2] = Cell Viability - H-4-II-E (AID 543); further: nearly all actives have a fitted effect of over 35% in size
Summary of the method: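 Luminescent ATP signal (CellTiter-Glo) served as the viability read-out, with cytotoxicity seen as a concentration-dependent ATP drop. Cells were treated for 40 hours in complete medium. AC50 values derive from Hill-equation modelling.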

[3] = Cellular Toxicity (caspase-3) HepG2 (AID 654);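 further: cells exposed to compound for 16 hours before reading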
Summary of the method: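 Cells plated 5 hr at 37 °C, compound added, incubated 16 hr at 37 °C. Caspase-Glo 3/7 reagent followed, 20 min at room temperature, then luminescence read. Activation scored as signal increase; AC50 from Hill fit.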

[4] = Cellular Toxicity (caspase-3) Hek293 (AID 664);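 further: cells exposed to compound for 16 h at 37 °C before readout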
Summary of the method: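 Cells plated, 5 hr at 37 °C; compounds added; 16 hr at 37 °C; Caspase-Glo 3/7 reagent, 20 min RT; luminescence read. Activation expressed relative to DMSO and 100 uM tamoxifen, AC50 by Hill model.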

[5] = Cellular Toxicity (caspase-3) NIH 3T3 (AID 666);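 further: caspase signal read after 16 h compound exposure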
Summary of the method: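 Luminescence from aminoluciferin released by caspase-3/7 cleavage of a peptide substrate served as read-out. Mouse fibroblast NIH 3T3 cells were exposed to compounds over a concentration range for 16 hours, and AC50 values came from standard Hill modelling.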

[6] = MultiTox-Fluor Cytotoxicity Assay - LYMP1-002 - Live Cells (AID 955)
Summary of the method: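 Read-out is live-cell protease activity (cell-permeant GF-AFC substrate, fluorescence Ex/Em=405/510), where a decrease indicates acute toxicity. Human lymphoblastoid cells were treated 16 hours at 37 C in a concentration series, and AC50 values came from standard Hill modelling.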

[7] = MultiTox-Fluor Cytotoxicity Assay - LYMP1-003 - Live Cells (AID 962);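 further: cells exposed to compound for 16 hours at 37 °C; cytotoxic hits lower the live-cell protease signal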
Summary of the method: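 qHTS, 1536-well; 2500 cells/well LYMP1-003; 5 hr 37 C settle; cpd 16 hr 37 C; MultiTox-Fluor reagent 60 min RT; live-cell protease fluor. 405/510; Hill-fit AC50; tetraoctylammonium bromide pos. ctrl.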

[8] = Cell Viability - LYMP1-003 - Assay at 40 hr (AID 964); further: nearly all actives have a fitted effect of over 60% in size
Summary of the method: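 Cells were seeded at 2500 per well and incubated 5 hr at 37 C. Compounds were added across a concentration series and left 40 hr at 37 C. CellTiter-Glo was added for 30 min at room temperature before luminescence reading.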

[9] = Cell Viability - LYMP2-004 (AID 966); further: nearly all actives have a fitted effect of over 65% in size
Summary of the method: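 Cells seeded 2500/well, rested 5 hr at 37 C, dosed across a concentration series, incubated 24 hr at 37 C, then CellTiter-Glo added for 30 min at room temperature and luminescence read. Hill fitting gave AC50.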

[10] = Cell Viability - LYMP2-017 (AID 972);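 further: cells exposed to compound for 24 hours at 37 °C; nearly all actives have a fitted effect of over 55% in size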
Summary of the method: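 2500 cells/well, 5 h 37 C; cpd 24 h 37 C in complete medium; CellTiter-Glo, 30 min RT; luminescence (ATP). AC50 via Hill fit, qHTS.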

[11] = Cell Viability - LYMP2-019 (AID 973); further: nearly all actives have a fitted effect of over 55% in size
Summary of the method: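 Luminescent ATP read-out (CellTiter-Glo, 30 min room temperature) served as the viability measure after 24 hr treatment of lymphoblastoid cells at 37 C. Concentration-response data were fitted to the Hill equation for AC50.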

[12] = Cell Viability - LYMP2-002 (AID 977)
Summary of the method: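 Luminescent ATP readout (CellTiter-Glo, 30 min room temperature) after 24 h compound exposure at 37 C of a human lymphoblastoid line, 2500 cells/well. AC50 values derived by standard Hill fitting of qHTS concentration-response data.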

[13] = Cell Viability - LYMP2-007 (AID 979);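 further: cells exposed to compound for 24 h before reading; nearly all actives have a fitted effect of over 60% in size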
Summary of the method: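 Luminescent ATP signal (CellTiter-Glo) serves as the viability read-out after 24 hr compound treatment of lymphoblastoid cells in complete medium at 37 C. Concentration-response data were fitted to the Hill equation to give AC50 values.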

[14] = Cell Viability - LYMP2-014 (AID 983); further: nearly all actives have a fitted effect of over 50% in size
Summary of the method: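 Luminescent ATP signal (CellTiter-Glo, 30 min at room temperature) serves as the viability read-out after 24 hr compound exposure at 37 C. Cells were seeded at 2500 per well and settled 5 hr beforehand.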

[15] = Cell Viability - LYMP2-022 (AID 987); further: nearly all actives have a fitted effect of over 55% in size
Summary of the method: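 qHTS: human lymphoblastoid cells 2500/well; 5 hr 37 C; cpd added; 24 hr 37 C; CellTiter-Glo, 30 min RT; luminescence. AC50 via Hill fit; tetraoctylammonium bromide positive ctrl.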

[16] = qHTS assay for small molecule agonists of retinoid X receptor alpha signaling (AID 588544); settings: HEK293T RXRa-UAS-bla, beta-lactamase reporter, 18 h; 530 nm emission
[17] = target: Retinoic acid receptor RXR-alpha (Homo sapiens) (UniProt P19793); test: qHTS assay for small molecule antagonists of retinoid X receptor alpha signaling (AID 588546; active means well fitted inhibition curve with a large enough effect in the signal ratio, with a control signal flat, not every such curve was filed as active; the % refers to the signal ratio;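 further: cells stimulated with 9-cis-retinoic acid as agonist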); settings: HEK293T RXRa-UAS-bla, beta-lactamase ratio, antagonist mode
Summary of the method: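 Beta-lactamase reporter inhibition, read as CCF4 fluorescence ratio (ex 405, em 460/530 nm) after 2 h at RT. HEK293T UAS-bla cells, 2500/well, were stimulated with 9-cis-RA at 500 or 100 nM final alongside test compound for 18 h at 37 C.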

[18] = target: Voltage-gated inwardly rectifying potassium channel KCNH2 (Homo sapiens) (UniProt Q12809); test: qHTS Assay for Small Molecule Inhibitors of the Human hERG Channel Activity (AID 588834);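 further: top concentration of the series differs between compounds; lower thallium flux fluorescence means stronger hERG block; nearly all actives have a fitted effect of over 50% in size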
Summary of the method: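 U2OS cells transduced with hERG via BacMam (MOI ~100), plated 2000/well, loaded with FluxOR thallium dye, compound ~10 min, then stimulation buffer; fluorescence decrease read kinetically; AC50 from Hill fits.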

[19] = qHTS assay for small molecule disruptors of the mitochondrial membrane potential - 1 hr assay (AID 651754; calls by dose curve; further: nearly all actives have a fitted effect of over 35% in size)
Summary of the method: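 HepG2, 2,000 cells/well, overnight attachment; cpd or DMSO 1 hr, 37C/5% CO2; Mito-MPS dye 30 min, 37C; fluorescence monomer (490/535) and aggregate (540/590).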

[20] = qHTS assay for small molecule agonists of the antioxidant response element (ARE) signaling pathway measured by Nrf2-dependant transcriptional activity (AID 720636; active means well fitted curve in the direction sought with a large enough effect in the repeat runs; an effect the other way counts as inactive or inconclusive)
Summary of the method: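 Quantitative HTS format in HepG2 cells stably expressing an ARE-luciferase reporter; 16 hr compound treatment at 37 C, luciferase signal detected with ONE-Glo.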

Sequence of Retinoic acid receptor RXR-alpha (Homo sapiens) (P19793 whole entry, looked up): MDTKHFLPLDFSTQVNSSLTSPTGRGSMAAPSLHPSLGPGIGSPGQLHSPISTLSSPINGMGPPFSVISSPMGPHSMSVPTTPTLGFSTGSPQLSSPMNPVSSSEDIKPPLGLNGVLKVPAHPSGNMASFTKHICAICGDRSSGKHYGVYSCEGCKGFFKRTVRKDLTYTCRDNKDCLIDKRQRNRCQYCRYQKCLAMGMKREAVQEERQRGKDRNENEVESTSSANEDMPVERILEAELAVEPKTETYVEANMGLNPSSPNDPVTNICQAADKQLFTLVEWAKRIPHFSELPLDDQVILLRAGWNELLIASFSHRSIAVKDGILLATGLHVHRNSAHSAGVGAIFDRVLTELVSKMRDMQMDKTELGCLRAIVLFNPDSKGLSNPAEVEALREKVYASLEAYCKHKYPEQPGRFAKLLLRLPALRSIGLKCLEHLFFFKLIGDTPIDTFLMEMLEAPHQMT
Sequence of Voltage-gated inwardly rectifying potassium channel KCNH2 (Homo sapiens) (Q12809 whole entry, looked up): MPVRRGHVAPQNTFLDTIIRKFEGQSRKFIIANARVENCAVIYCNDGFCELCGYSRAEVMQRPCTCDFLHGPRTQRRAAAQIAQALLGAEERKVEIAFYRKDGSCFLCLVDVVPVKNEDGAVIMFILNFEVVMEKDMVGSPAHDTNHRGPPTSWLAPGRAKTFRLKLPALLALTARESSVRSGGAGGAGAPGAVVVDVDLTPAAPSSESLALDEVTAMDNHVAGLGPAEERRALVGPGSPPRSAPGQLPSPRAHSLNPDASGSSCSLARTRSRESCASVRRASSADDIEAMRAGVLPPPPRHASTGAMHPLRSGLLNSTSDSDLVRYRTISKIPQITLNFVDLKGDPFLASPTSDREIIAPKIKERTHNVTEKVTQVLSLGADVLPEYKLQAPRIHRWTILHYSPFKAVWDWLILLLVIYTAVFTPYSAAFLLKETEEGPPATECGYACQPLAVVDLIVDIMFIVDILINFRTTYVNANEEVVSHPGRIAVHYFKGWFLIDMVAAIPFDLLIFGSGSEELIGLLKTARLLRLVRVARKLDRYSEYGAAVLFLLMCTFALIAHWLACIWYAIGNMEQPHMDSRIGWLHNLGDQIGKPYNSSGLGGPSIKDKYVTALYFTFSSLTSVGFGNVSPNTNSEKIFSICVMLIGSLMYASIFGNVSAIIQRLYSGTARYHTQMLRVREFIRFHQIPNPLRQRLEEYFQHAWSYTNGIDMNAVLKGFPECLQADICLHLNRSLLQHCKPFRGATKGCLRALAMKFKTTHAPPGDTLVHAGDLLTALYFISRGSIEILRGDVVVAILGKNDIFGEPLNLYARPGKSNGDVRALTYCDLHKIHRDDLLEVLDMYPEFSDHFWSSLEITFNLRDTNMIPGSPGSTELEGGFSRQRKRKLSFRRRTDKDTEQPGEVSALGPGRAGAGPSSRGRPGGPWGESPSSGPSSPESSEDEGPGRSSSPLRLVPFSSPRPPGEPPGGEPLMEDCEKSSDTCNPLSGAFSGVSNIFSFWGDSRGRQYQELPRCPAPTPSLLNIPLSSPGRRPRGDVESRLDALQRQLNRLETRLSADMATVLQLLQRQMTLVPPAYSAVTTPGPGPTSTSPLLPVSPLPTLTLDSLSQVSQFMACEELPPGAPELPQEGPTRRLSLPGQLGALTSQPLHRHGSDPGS

Row | Structure (SMILES) | activity change, negative = cytotoxicity [1] | Potency [2] | outcome [3] | outcome [4] | outcome [5] | outcome [6] | Potency [7] | Potency [8] | Potency [9] | Potency [10] | Potency [11] | Potency [12] | Potency [13] | Potency [14] | Potency [15] | max response [16] | max response [17] | Potency [18] | Potency [19] | outcome [20]
1 | C1CCC2CCCCC2C1 (stereo unspecified) | -13.5% (inactive) | inactive | inactive | inactive | inactive | inactive | inactive | inactive | inactive | inactive | inactive | inactive | inactive | inactive | inactive | -13.4% | -5.58% (inactive) | inactive | inactive | inactive
2 | OCC(Br)CBr (stereo unspecified) | -14.7% (inactive) | inactive | inactive | inactive | inactive | inactive | inactive | inactive | inactive | inactive | inactive | – | inactive | inactive | inactive | -16% | 1.29% (inactive) | inactive | inactive | inactive
3 | C=C(C)C(=O)OCC1CO1 (stereo unspecified) | -17.7% (inactive) | inactive | inactive | inactive | inactive | inactive | inactive | inactive | inactive | inactive | inactive | inactive | inactive | inactive | inactive | -10.2% | 4.24% (inactive) | inactive | inactive | inactive
4 | CCC[CH2][Sn]([Cl])([Cl])[Cl] | -25.6% (inactive) | inactive | inactive | inactive | inactive | inactive | inactive | inactive | inactive | inactive | inactive | inactive | inactive | inactive | inactive | -13.2% and -14.8% | -1.26% (inactive) and -2.57% (inactive) | inactive | inactive | inactive
5 | Cc1ccc(O)c(C)c1 | 3.22% (inactive) | inactive | inactive | inactive | inactive | inactive | inactive | – | inactive | inactive | inactive | inactive | inactive | inactive | inactive | -1.3% and -5.42% | 0.533% (inactive) and 0.504% (inactive) and 10.6% (inactive) | inactive | inactive | inactive
6 | N#CCCCl | -5.02% (inactive) and -15.1% (inactive) | inactive | inactive | inactive | inactive | inactive | inactive | inactive | inactive | inactive | inactive | inactive | inactive | inactive | inactive | 5.05% and -2.32% | 15.2% (inactive) and 9.43% (inactive) | inactive | inactive | inactive
7 | COc1ccc(N)cc1 | -5.61% (inactive) | inactive | inactive | inactive | inactive | inactive | inactive | inactive | inactive | inactive | inactive | inactive | inactive | inactive | inactive | 14.8% and 16.7% | -1.34% (inactive) and 19.9% (inactive) | inactive | inactive | inactive
8 | ClC(Cl)=C(Cl)C(Cl)=C(Cl)Cl | -27.5% (inactive) | inactive | inactive | inactive | inactive | inactive | inactive | inactive | inactive | – | inactive | inactive | inactive | inactive | – | -9.28% and -8.5% | -0.928% (inactive) and 1.51% (inactive) | inactive | inactive | inactive
